The list is not random: actives were taken first. Their share in the collection is about 2.5%.
Granule exo inh: blocks lytic granule exocytosis | inhibition, % at 10 µM | TALL-104 LAMP-1 surface exposure, flow cytometry; cells stimulated with thapsigargin and PMA | 360,000 tested, 0.66% active;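 active = inhibition above about 55%, limit read from the data; inconclusive = no clear call, values can overlap the other calls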
ABCB6 inh 2: inhibitors of human ABC transporter ABCB6; 360,000 tested, 0.19% active; K562-ABCB6 porphyrin accumulation, flow cytometry, 1 h; hits give low values; fluorescence ratio to DMSO, % at 10 µM; AID 602162; Q9NP58;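 active = fluorescence ratio to DMSO below 75%, the collection mean minus 3 SD; inconclusive = too few cells collected in the well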;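 note: signal is porphyrin accumulated inside mitochondria; lower ratio means ABCB6 inhibition with less porphyrin fluorescence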
PG9 Ab binder: PG9 antibody binding by small molecule; TR-FRET gp120-PG9 antibody binding; inhibition, % at 6.7 µM; 360,000 tested, 0.43% active; AID 624416; in the data active = inhibition above about 8.5%
rCAG binder: molecules binding r(CAG) RNA repeats | 370,000 tested, 1.3% active | inhibition, % at 3 µM | r(CAG) RNA repeat, TO-PRO-1 dye displacement fluorescence;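 active = inhibition above the plate cutoff, the mean of all test compounds on that plate plus 3 SD, cut at about 35% in these data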;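 note: higher means more dye released from RNA so lower well fluorescence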
PG9 bind confirm: PG9 antibody binding, confirmed; TR-FRET PG9 antibody binding, biochemical; shares compounds with PG9 Ab binder; 1,500 tested, 90% active; inhibition, % at 6.7 µM; AID 651571; in the data active = inhibition above about 9%
PGV04 Ab binding: PGV04 control antibody binding, counter-screen; shares compounds with PG9 Ab binder; 1,500 tested, 95% active; TR-FRET PGV04 antibody-gp120 binding, biochemical; AID 651604; inhibition, % at 6.7 µM; in the data active = inhibition above about 9.5%
PG9 binder DR: small molecules binding HIV-1 gp120 antibody PG9; shares compounds with PG9 Ab binder; TR-FRET PG9 antibody-gp120 binding inhibition; IC50, µM; 95 tested, under 10 active; AID 651848; in the data active = IC50 below about 10 µM
PGV04 DR counter: counter-screen for PG9 binders: binding to control antibody PGV04; shares compounds with PG9 Ab binder; TR-FRET binding to control antibody PGV04; IC50, µM; 95 tested, 20% active
PG126 DR counter: PG126 binding, dose response counter-screen | 95 tested, 20% active | IC50, µM | AID 651939 | shares compounds with PG9 Ab binder | TR-FRET binding to antibody PG126, counterscreen
Each line names hits and unclear results; the compound was inactive in the other large screens (follow-up assays come after a bar, where shown); ! = not active in a repeat. Cut-off read from the data, not from the text of the source, unless noted: active = IC50 below about 9 µM; inactive = the rest.

N/C(=N\c1nc(CSc2nc3ccccc3s2)cc(=O)[nH]1)Nc1ccc(F)cc1	PG9 Ab binder 9.3 | PG9 bind confirm 27.4 | PGV04 Ab binding 39.6
O=C(Nc1ccon1)c1sc2cc(F)ccc2c1Cl	PG9 Ab binder 15 | PG9 bind confirm 24 | PGV04 Ab binding 46
Cc1ccc(/C(O)=C2/C(=O)C(=O)N(CCN3CCOCC3)C2c2cccnc2)cc1 (configuration not stated)	none
Cc1cc(-n2c(C)cc(C(=O)COc3ccc(Cl)cc3C(N)=O)c2C)no1	PG9 Ab binder 11 | PG9 bind confirm 21 | PGV04 Ab binding 34
CCOC(=O)CNC(=O)CSc1nnnn1-c1ccc(C)c(C)c1	none
CN1CCN(CC(=O)Nc2c(C#N)cnn2-c2ccccc2)CC1	none
COc1ccc(NC(=O)Nc2nnc(Cc3ccc(OC)c(OC)c3)s2)cc1	none
CCCCOC(=O)Nc1ccc(S(=O)(=O)Nc2nccs2)cc1	none
CN(Cc1ccc(OC(F)F)cc1)C(=O)C1CCN(S(=O)(=O)c2ccc3c(c2)OCCO3)CC1	none
CN(CCO)CCC(=O)NC1(C)CS(=O)(=O)CC1S(=O)(=O)O (configuration not stated)	none
Fc1cccc2sc(Nc3nc4ccccc4s3)nc12	PG9 Ab binder 14 | PG9 bind confirm 13 | PGV04 Ab binding 29
Cc1ccc(OCCC(=O)OCC(=O)c2ccc3c(c2)NC(=O)CO3)cc1	PG9 Ab binder 26.6 | PG9 bind confirm 19.6 | PGV04 Ab binding 37.8
CCCCOCCCNC(=O)C[C@@H]1C[C@@]2(C(=O)OCC)CCC=C2N(Cc2cccc3ccccc23)C1=O	none
Cc1ccc(/C=C2\SC(=S)N(Cc3ccccc3)C2=O)o1	none
Cc1ccc(Cn2nnc3c2-c2ccccc2S(=O)(=O)N(C)C3)cc1	none (no result: Granule exo inh, ABCB6 inh 2, PG9 Ab binder)
COc1ccc(N=c2ssnc2Cl)cc1	none (no result: PG9 Ab binder, rCAG binder)
CC1(C(=O)NS(=O)(=O)c2cccs2)CCN1C(=O)Cc1ccccc1 (configuration not stated)	none
N#CC(C#N)=C1NC(N)=C(C#N)C(c2ccccc2)=C1C#N	PG9 Ab binder 21.8 | PG9 bind confirm 21.3 | PGV04 Ab binding 25.8
NC(=O)c1ncn([C@@H]2O[C@H](C(=O)N[C@H](Cc3ccccc3)C(=O)O)[C@@H](O)[C@H]2O)n1	none (no result: Granule exo inh, ABCB6 inh 2)
Cc1nc(SCc2nc3ccc(F)cc3[nH]2)c2oc3ccccc3c2n1	none
Cc1c(CCC(=O)NCCCCCC(=O)O)c(=O)oc2cc3occ(-c4ccccc4)c3cc12	none
CCCCOc1ccc(C2C(C(=O)c3ccc(C)o3)=C(O)C(=O)N2Cc2ccco2)cc1 (configuration not stated)	PG9 Ab binder 19 | PG9 bind confirm 23 | PGV04 Ab binding 27
O=C(CCSc1nnc2ccc3ccccc3n12)Nc1ccc(F)cc1	PG9 Ab binder 23 | PG9 bind confirm inactive | PGV04 Ab binding 21
CCC(=O)c1cn(CC(=O)Nc2cccc(C)c2)c2ccccc12	PG9 Ab binder 25 | PG9 bind confirm 16 | PGV04 Ab binding 23
Cc1ccc(-c2cc(-c3ccc(F)cc3)nc(N)c2C#N)o1	none
CC(Sc1cnc2ccccc2n1)C(=O)O (configuration not stated)	PG9 Ab binder 12.6 | PG9 bind confirm 17.8 | PGV04 Ab binding 22.6
CCOc1ccc2c(c1)nc(SCC(=O)c1cccs1)n2C	none
COc1ccc(C)cc1NC(=O)CSc1nc2scc(C)c2c(=O)[nH]1	none
COc1cc(C(=O)Oc2ccccc2)ccc1OCc1c(C)noc1C	PG9 Ab binder 10.5 | PG9 bind confirm 16.9 | PGV04 Ab binding 13.1 | PG9 binder DR inactive | PGV04 DR counter inactive | PG126 DR counter inactive
Cc1ccccc1CN(C)CC(=O)NC(C)CCc1ccccc1 (configuration not stated)	none
O=C1C2C3c4ccccc4C(c4ccccc43)C2C(=O)N1c1cccc2cccnc12 (configuration not stated)	PG9 Ab binder 10 | PG9 bind confirm inactive | PGV04 Ab binding inactive
CCn1c(=O)c(C(=O)Nc2ccccc2S(N)(=O)=O)c(O)c2ccccc21	PG9 Ab binder 15.1 | PG9 bind confirm inactive | PGV04 Ab binding 14.3
CCOC(=O)c1c(NC(=O)CSc2nc3cc(Cl)ccc3c(=O)n2Cc2ccco2)sc(C(=O)N(C)C)c1C	PG9 Ab binder 50.9 | PG9 bind confirm 9.5 | PGV04 Ab binding 22.8
O=C(CNC(=O)c1sc2ccccc2c1Cl)Nc1ccccc1F	PG9 Ab binder 12.1 | PG9 bind confirm 16.5 | PGV04 Ab binding 32.5
CC(=O)c1ccc2c(c1)C1C=CCC1C(c1ccncc1)N2 (configuration not stated)	none
Cc1ccc(NS(=O)(=O)c2ccc3c(c2)NC(=O)CCS3)c(C)c1	none
COc1ccc2cc(C#N)c(SCC(=O)Nc3nonc3C)nc2c1	PG9 Ab binder 24.7 | PG9 bind confirm 33.5 | PGV04 Ab binding 62.0
N#Cc1ccc(OCc2c(-c3ccccc3)nnn2CC(=O)O)cc1	none
CC(Sc1ccc2ccccc2n1)C(=O)O (configuration not stated)	PG9 Ab binder 50.2 | PG9 bind confirm 52.5 | PGV04 Ab binding 58.8
COC(=O)[C@]12C=CCN1[C@@H](c1ccc(OC)c(OC)c1)c1c(c3ccccc3n1S(=O)(=O)c1ccc(C)cc1)C2	none (no result: Granule exo inh, ABCB6 inh 2, PG9 Ab binder)
COc1ccc(C(=O)N(C)[C@H]2C[C@H]3c4[nH]c5ccccc5c4CCN3C(=O)[C@H]2CO)cc1	none
CCCCNC(=O)c1c(CSc2ccc(Cl)cc2)noc1C(=O)NCCC	none
O=C(NCC1CCCCC1)C1(CC2CC(c3ccc(Cl)cc3)=NO2)CCNCC1 (configuration not stated)	none
CC(C)(C)Cc1nnc(NS(=O)(=O)c2ccccc2)s1	PG9 Ab binder 9.0 | PG9 bind confirm 11 | PGV04 Ab binding 17
CC1=Nc2ccc(C)cc2/C1=C/c1c(N)n2oc(C)cc2nc1=O	PG9 Ab binder 16.9! | PG9 bind confirm 19.5 | PGV04 Ab binding 43.0
CCCc1cc(=O)oc2cc(OC(C)C(=O)NC3CC(C)(C)NC(C)(C)C3)ccc12 (configuration not stated)	none
O=C1COc2ccc(C(=O)COC(=O)c3ncc(Cl)c(Cl)c3Cl)cc2N1	PG9 Ab binder 10.7 | PG9 bind confirm 17.5 | PGV04 Ab binding 27.4
COc1ccc(C(=O)COC(=O)c2cccc(-n3cnnn3)c2)c(OC)c1	PG9 Ab binder 17.6 | PG9 bind confirm inactive | PGV04 Ab binding inactive
CCOc1ccc(-n2c(SCC(=O)c3ccc4ccccc4c3)nnc2-c2ccco2)cc1	none (no result: Granule exo inh, ABCB6 inh 2, PG9 Ab binder)
CCc1ccccc1NC(=O)CC1S/C(=N\c2nccs2)N(CC)C1=O (configuration not stated)	PG9 Ab binder 15.0 | PG9 bind confirm 9.0 | PGV04 Ab binding 12.3
CCCCCCSC1=C(C#N)C(c2ccccc2)CC(=O)N1 (configuration not stated)	none
Cc1ccc2cc(CN(C(=O)c3cccs3)c3ccccc3)c(=O)[nH]c2c1	PG9 Ab binder 14 | PG9 bind confirm 21 | PGV04 Ab binding 33

Screening results as filed in PubChem BioAssay.
